The other results are listed elsewhere or left out. A call without a number means that no potency is given here. Activity calls are given as the source filed them.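 Rule for the calls: active = compounds giving a full or partial concentration-response curve, as inhibitors or activators; inconclusive = weak, top-dose-only or unclear curve responses; inactive = no response at any tested dose.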
What follows are molecules tested against Pyruvate kinase (Leishmania mexicana) (UniProt Q27686) (assay: Confirmation Assay for Inhibitors of Leishmania Mexicana Pyruvate Kinase (LmPK)). Settings: purified LmPK, Kinase-Glo ATP luminescence, 1 h; series mostly up to 57.5 µM.
Pyruvate kinase (Leishmania mexicana), sequence (Q27686 whole entry, looked up): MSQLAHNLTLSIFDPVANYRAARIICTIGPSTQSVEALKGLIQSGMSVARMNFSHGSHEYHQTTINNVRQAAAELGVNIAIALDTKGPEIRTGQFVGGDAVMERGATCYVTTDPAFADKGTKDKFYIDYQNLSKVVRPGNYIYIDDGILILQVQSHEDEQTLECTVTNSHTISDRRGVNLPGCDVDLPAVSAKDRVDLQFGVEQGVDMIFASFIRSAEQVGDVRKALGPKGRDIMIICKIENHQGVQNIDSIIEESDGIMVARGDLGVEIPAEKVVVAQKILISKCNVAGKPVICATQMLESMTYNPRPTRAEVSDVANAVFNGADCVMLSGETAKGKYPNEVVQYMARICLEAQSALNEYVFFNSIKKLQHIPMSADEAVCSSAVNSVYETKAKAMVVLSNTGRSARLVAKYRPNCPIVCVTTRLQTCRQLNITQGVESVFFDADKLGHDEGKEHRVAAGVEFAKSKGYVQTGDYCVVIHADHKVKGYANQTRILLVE
Excerpt: NIH Chemical Genomics Center [NCGC] Malcolm Walkinshaw, Hugh Morgan, Linda Gilmore University of Edinburgh, UK MLPCN Grant: 1 R03 MH085697-01 NCGC Assay Overview: Pyruvate kinase (L. Mexicana) (LmPK) enzyme was supplied as a highly purified (>95% pure) sulphate-free preparation from University of Edinburgh, UK and assayed for its ability to generate ATP from ADP using phosphoenolpyruvate (PEP) as a substrate. ATP generation was detected in a coupled reaction by luciferase-mediated luminescence, an ATP-dependent process. […] The enzyme was assayed at an intermediate level of activity to screen for both inhibitors and activators.
NCGC Assay Protocol Summary: Three uL of enzyme mix (kept on ice) in assay buffer (50 mM Imidazole pH7.2, 50 mM KCl, 7 mM MgCl2, 0.01% Tween 20, 0.05% BSA) containing PEP (0.5 mM final concentration) and LmPK (0.1 nM final concentration) was dispensed into white solid bottom 1,536 well microtiter plates. 23 nL of compound were delivered by a pin tool and 1 uL of ADP mix in assay buffer (r.t; 0.1 mM final ADP concentration) was added. Plates were incubated at room temperature for 1 hour. Two uL of detection mix (Kinase-Glo, Promega; at 4 degree Celsius protected from light) was added and luminescence read by a ViewLux (Perkin Elmer) at 1 second exposure/plate. Data were normalized to the uninhibited and AC100 inhibition (no enzyme). To monitor activation, the first column contained a five-fold concentration of LmPK (0.5 nM).
`CC(=O)N(C1=C(Cl)C(=O)c2ccccc2C1=O)c1ccc(C(=O)O)cc1` was tested, and the Potency was 2.59 µM (active). In the case of `CN1CC(c2ccccc2)C2(COc3ccccc3C2=O)C12C(=O)Nc1ccccc12` (configuration not stated), the Potency is reported as “inactive”. In the case of `COc1ccc(-c2cn3ccc(C)cc3n2)cc1`, the Potency is reported as 9.19 µM (active). For `COCCN(C(=O)c1ccco1)c1nnc(-c2ccc(OC)cc2)s1`, the Potency was “inactive”. `COc1ccc(C(=O)C[n+]2ccc(N)c(C)c2C)cc1` was tested, and the Potency was “inactive”. In the case of `COc1ccc(-c2cc(C(F)(F)F)nc(NCc3cccnc3)n2)cc1`, the Potency is reported as “inactive”. For `Cn1cc(CN2CCCCC2c2ccccn2)c(-c2ccc3c(c2)OCCO3)n1` (configuration not stated), the Potency was “inactive”.

From PubChem BioAssay AID2559 (National Center for Advancing Translational Sciences (NCATS), 2010)
